Most compounds without a hit are left out; they make up all but 8% or so of the library.
HCV inhibitor: blocks hepatitis C virus | Huh7.5.1 HCVcc-Cre infection, luciferase reporter, 44 h | Potency, µM (doses to about 41.8 µM), inactives show at the highest dose activity change, negative = inhibition, most hits filed as inhibitors | 340,000 compounds, 3.4% hits | AID 651820; active means well fitted inhibition curve with a large enough effect; inconclusive means small, poorly fitted or top-dose-only effect, or another doubt; inactive means no such curve, though single readings can be large or run the other way; further: potency means the concentration at half of the fitted maximal effect; on the % scale 0 is the no-effect control and ±100 the full control effect
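1,000 cells/well; 4 h culture; + compound; + HCVcc-Cre (~0.5 moi); 44 h; luciferase substrate, RT 15 min; read 15 sec.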
FMDV inh: foot and mouth disease virus antiviral activity; FMDV antiviral cell-based qHTS; Potency, µM (titrated, usually from 57.9 µM), inactives show top-dose activity change, negative = inhibition, hits mostly inhibitors; 410,000 compounds, 1.2% hits; calls by dose curve; tested in HEK293T cells; further: read-out not given here; potency means the concentration at half of the fitted maximal effect; on the % scale 0 is the no-effect control and ±100 the full control effect; nearly all actives have a fitted effect of over 45% in size
MARV entry inh: Marburg virus entry inhibition | AID 540276 | Marburg virus pseudotyped entry inhibition, cell reporter | 300,000 compounds, 1.8% hits | Potency, µM (highest dose often 37.8 µM), inactives show at the highest dose activity change, negative = inhibition, most hits filed as inhibitors; calls by dose curve; tested in HEK293 cells; further: potency means the concentration at half of the fitted maximal effect; on the % scale 0 is the no-effect control and ±100 the full control effect
SARS PLP yeast: SARS-CoV PLP inhibition in yeast; S. cerevisiae expressing SARS-CoV PLpro, growth rescue; AID 485353; 330,000 compounds, 0.19% hits; Potency, µM (top dose mostly 32.9 µM), inactives show top-dose activity, positive = growth rescue, usual class: activators; calls by dose curve; further: potency means the concentration at half of the fitted maximal effect; 0% is about no effect; nearly all actives have a fitted effect of over 55% in size
HCMV antiviral: human cytomegalovirus inhibition | HFF cells, HCMV-luciferase reporter, 72 h; hits give low values | 410,000 compounds, 4.5% hits | activity change, negative = inhibition, % at 57.5 µM; in the data active means activity change below about -60%; inconclusive means no clear call, values can overlap the other calls; inactive means above about -39%; further: on the % scale 0 is the no-effect control and ±100 the full control effect
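Two compound doses tested in HFFs infected with HCMV-luciferase, MOI 1 PFU/cell, 72 h at 37C. Lysate luminescence read with OneGlo; data normalized against buffer-only and 10uM Salinomycin inhibitor controls.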
Lassa entry inh: Lassa virus entry inhibition; Lassa virus pseudotype entry inhibition, cell reporter; Potency, µM (top dose mostly 37.9 µM), inactives show top-dose activity change, negative = inhibition, actives largely listed as inhibitors; 300,000 compounds, 1.2% hits; AID 540256; calls by dose curve; tested in HEK293 cells; further: potency means the concentration at half of the fitted maximal effect; on the % scale 0 is the no-effect control and ±100 the full control effect; nearly all actives have a fitted effect of over 50% in size
* = called active by the depositor; u = inconclusive; x = no result given; [ ] = dose if it differs, or a comment.

SMILES	HCV inhibitor	FMDV inh	MARV entry inh	SARS PLP yeast	HCMV antiviral	Lassa entry inh
CCn1nc(C)c(CN2CCCC(C(=O)c3cccc(OC(C)C)c3)C2)c1C (centres undefined)	8.9µM*	u	x	-2%	u	x
Cc1cc(N2CCCC2)nc2ccc(NC(=S)NCCCN3CCC(C)CC3)cc12	10µM*	-15%	u	0%	-88*	u
COc1ccc(N2C(=O)CCC2=O)cc1	2%	-7%	-15%	4%	35	0%
COc1ccc(-c2csc(NC(=O)CSc3nnc(Nc4ccccc4C)s3)n2)cc1	-24%	17%	u	0%	-70*	u
O=[N+]([O-])c1ccccc1-c1cc(-c2ccccc2)cc(-c2ccccc2)[n+]1Cc1ccccc1Cl	3.5µM*	u	x	-2%	-97*	x
Cc1ccc(C(=O)N/N=C/c2c(O)ccc3ccccc23)cn1	4.5µM*	20%	x	-10%	-97*	x
COc1cccc(CNC(=O)c2ccc(-c3nc(CSc4ccccc4)c(C)o3)cc2)c1	x	-12%	x	x	9	17%[46.1 µM]
COc1ccccc1Nc1c2c(nc3ccc(NC(=O)c4ccc(N(C)C)cc4)cc13)CCCC2	x	-27%	3.2µM*	x	-101*	u
Cc1ccc(C(=O)SC2=NCCS2)cc1	10%	35µM*	12%	-85%	-40	4%
COCC1CCCN(Cc2ccc3c(c2)CN(C(=O)c2cn4ccc(C)cc4n2)CCO3)C1 (centres undefined)	x	-4%	x	x	x	x
Cc1ccc(NC(=O)c2ccccc2-c2ccc(C(F)(F)F)cc2)cc1S(=O)(=O)N1CCOCC1	u	30%	u	-4%	-36	u
CC(=O)c1sc(NC(=O)CCS(=O)(=O)c2ccc(Cl)cc2)nc1C	1.1µM*	-12%	u	-3%	1	u
Cc1ccc(NC(=O)c2cc(-c3ccco3)nc3ccccc23)cc1S(=O)(=O)N1CCOCC1	-14%	-21%	u	0%	-3	-22%
Nc1ccn(C2OC(CO)C(O)C2O)c(=O)n1 (centres undefined)	x	3%	x	x	x	x
CC1CC(C)CN(Cc2nc(N)nc(Nc3ccc4ccccc4c3)n2)C1 (centres undefined)	13µM*	-28%	u	1%	-3	u
CS(=O)(=O)N(CC(=O)NC1CC2CCC1C2)c1cccc(C(F)(F)F)c1 (centres undefined)	9%	-7%	-16%	6%	-103*	-19%
Cc1ccccc1C(=O)Nc1cccc(NC(=O)Cn2cnc3c(=O)n(C)c(=O)n(C)c32)c1	u	-8%	u	3%	-64*	u
Cc1cccc(C)c1NC(=O)Cn1cnc2c(=O)n(C)c(=O)n(C)c21	-3%	-17%	14%	1%	56	-5%
COc1cc(OC)cc(C(=O)Nc2ccc3nc4n(c(=O)c3c2)CCCC4)c1	u	34%	x	-2%	u	x
CCc1cnc2c(c1SCC(=O)Nc1ccc(C)cc1C)c(=O)n(C)c(=O)n2C	x	-23%	x	x	2	18%[46.1 µM]
COc1ccccc1C(=O)N1CCCC1(C#N)c1ccccc1 (centres undefined)	7%	-4%	u	0%	-11	1%
CC(C)CN1CCC(CN2CCNC(=O)C2=O)CC1	24%	-10%	x	x	14	x
CCOc1ccccc1C(=O)Nc1ccc2nc3n(c(=O)c2c1)CCCCC3	u	3%	x	2%	u	x
O=S(=O)(NC1CCCC1)c1ccccc1Br	19%	41%	x	2%	-97*	x
Cc1ccc(NC(=O)c2ccc3c(c2)NC(=O)c2ccccc2S3)cc1	x	u	u	x	-71*	x
SMILES	HCV inhibitor	FMDV inh	MARV entry inh	SARS PLP yeast	HCMV antiviral	Lassa entry inh
CCOc1ccccc1NC(=O)COc1cccnc1[N+](=O)[O-]	u	-7%	u	-12%	11	14%[46.1 µM]
CCN(CC)CCNC(=S)Nc1ccc2nc(N3CCN(CC)CC3)cc(C)c2c1	u	-15%	u	1%	u	-20%[46.1 µM]
Oc1ccccc1CN1CCN(C(O)(c2ccccc2)c2ccccc2)CC1	u	-28%	x	u	52	x
O=C(CSc1nnc(NC(=O)c2ccc(S(=O)(=O)N3CCOCC3)cc2)s1)Nc1ccccc1C(F)(F)F	-6%	-7%	-5%	7%	-9	-6%
COc1cc2c(cc1OC)C(C)N(C(=O)c1ccc(Cl)c(S(=O)(=O)N3CCCCC3)c1)CC2 (centres undefined)	8.9µM*	-28%	x	-15%	-64*	x
CCN(c1ccccc1)S(=O)(=O)c1ccc(Cl)c(NC(=O)CN(C)Cc2cccc(F)c2)c1	8.9µM*	-20%	u	x	u	u
Cc1noc(-c2ccc(-c3noc(-c4ccc(F)cc4)n3)cc2)n1	x	-8%	x	x	9	5%[46.1 µM]
Cc1cccc(NC(=O)c2cnccn2)c1	-6%	39%	-14%	-2%	8	10%
O=C(COc1cccnc1[N+](=O)[O-])NCCc1ccc(Cl)cc1Cl	8%	-8%	-1%[46.1 µM]	-2%	-64*	-20%[46.1 µM]
CCN1CCN(c2cc(C)c3cc(NC(=S)NCCCN4CCc5ccccc5C4)ccc3n2)CC1	8.9µM*	1%	13µM*	3%	u	-24%
O=C(NC(=S)Nn1cnnc1)c1ccccc1Br	10%	-1%	x	2%	-20	x
COc1ccc(Nc2oc(-c3ccco3)nc2S(=O)(=O)c2ccc(F)cc2)cc1	u	-13%	-14%	-10%	u	-27%
COc1cccc(-c2nn(C)c3sc(C(=O)NCCc4cccc(C)c4)cc23)c1	x	-26%	u	x	-69*	u
O=S(=O)(Nc1ccc2c(c1)OCCO2)c1cccs1	4%	x	11%	-6%	-77*	10%
Cc1ccc2c(CNCCc3ccco3)c(C(=O)O)n(Cc3ccc(F)cc3)c2c1	x	-17%	x	x	-109*	-4%[46.1 µM]
O=C1CCCC2=C1C(c1ccc(OS(=O)(=O)c3ccc(Cl)cc3)cc1)C1=C(CCCC1=O)O2	13µM*	-22%	-21%	-4%	-38	-24%
Cn1c(=O)c2c(nc(Oc3ccc4ccccc4c3)n2C)n(C)c1=O	-15%	-17%	-13%	1%	-76*	6%
Cn1nc(-c2ccccc2F)c2cc(C(=O)Nc3ccc4c(c3)OCCO4)sc21	-59%	-14%	u	-7%	114	u
c1cnc2c(c1)ccc1ncccc12	8%	1%	x	-1%	0	x
FC(F)(F)c1nnc(-c2ccccc2)nc1Sc1ccc(Cl)cc1	u	-20%	15µM*	7%	84	u
O=c1ccc2c(o1)/C(=C/C=C(Cl)Cl)CCC2	16µM*	-27%	-6%	-10%	-7	-3%
CC(C)NC(=O)Nc1ccc2c(c1)C(=O)N([C@@H](C)CO)C[C@@H](C)[C@H](CN(C)Cc1ccccc1)OCCCC[C@H](C)O2	x	-23%	x	x	12	x
O=C(CCl)NCCCN(C(=O)C(Cl)Cl)c1ccc([N+](=O)[O-])cc1	u	-29%	x	2%	-103*	x
Cc1ncc2c(c1CNC(=O)c1ccccc1F)CCN(C(=O)c1ccc3c(c1)OCCO3)C2	x	-8%	x	x	x	x
